Experimental data as given in PubChem BioAssay (NCATS).
Inconclusive results are not listed. Activity calls are given as the source filed them. Calls come from the whole dose curve; as a rule, active = well fitted inhibition curve with a large enough effect; inconclusive = small, poorly fitted or top-dose-only effect; inactive = flat fitted curve, though single readings scatter.

System: CP329
Test: qHTS profiling for inhibitors of Plasmodium falciparum proliferation (AID 504749); note: nearly all actives have a fitted effect of over 60% in size;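 for activity, negative = inhibition: 0% = DMSO vehicle and full inhibition = artemisinin control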
Conditions: P. falciparum in erythrocytes, SYBR Green DNA, 72 h; series mostly up to 12.8 µM; activity, negative = inhibition: at the top concentration
Outline: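 Each compound contacts P. falciparum-infected red blood cells for 72 h at 37 C; lysis buffer (Tris, EDTA, saponin, Triton X, SYBR Green I) is added and fluorescence measured next morning; values normalized to controls.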
Potency is the fitted concentration of half-maximal effect.

activity, negative = inhibition, inactive:
CC(C)=CCC[C@](C)(O)C1CC=C(C)CC1 (stereo not given in full) 9.88% [at 28.7 µM]
C[C@]1(c2ccccc2)OC(C(=O)O)=CC1=O -3.49% [at 28.7 µM]
CC(=O)N[C@H](CC(C)C)C(=O)O 1.11% [at 28.7 µM]
COc1ccc2cc(C(C)CO)ccc2c1 (stereo not given) -0.382% [at 28.7 µM]
CC1CCC(C(C)C)C(=O)C1 (stereo not given) 7.46% [at 28.7 µM]
CNC1CC(N)[C@H](O)[C@@H](O[C@@H]2OC(CO)C3OC4(OC(C(N)CO)C(O)C(O)C4O)O[C@@H]3[C@H]2O)C1O (stereo not given in full) 5.35% [at 28.7 µM]
CCCC(=O)O[C@]1(C(=O)CO)CCC2[C@@H]3CCC4=CC(=O)CC[C@]4(C)C3C(O)C[C@]21C (stereo not given in full) 3.4% [at 28.7 µM]
CC(=O)[C@]1(O)CCC2C3C=C(Cl)C4=CC(=O)C5CC5[C@@]4(C)C3CC[C@]21C (stereo not given in full) -5.26% [at 28.7 µM]
CC(=O)N[C@@H]1C(O)OC(CO)C(O)C1O (stereo not given in full) 3.92% [at 28.7 µM]
C/C1=C2N=C(/C=C3N=C(/C(C)=C4\[N-]C(C)(C5N=C1C(C)(CCC(=O)NCC(C)OP(=O)([O-])O[C@H]1C(O)C(n6cnc7cc(C)c(C)cc76)O[C@@H]1CO)C5CC(N)=O)C(C)(CC(N)=O)C4CCC(N)=O)C(C)(CC(N)=O)C\3CCC(N)=O)C(C)(C)C/2CCC(N)=O.[CH2-]C1OC(n2cnc3c(N)ncnc32)C(O)C1O.[Co] (stereo not given in full) 7.5% [at 28.7 µM]
O=C1OC(CO)C(O)C(O)C1O (stereo not given) 7.65% [at 28.7 µM]
CNC1C(OC2C(O[C@@H]3C(O)C(O)[C@@H](N=C(N)N)C(O)C3N=C(N)N)OC(C)[C@@]2(O)CO)OC(CO)C(O)C1O (stereo not given in full) 4.13% [at 28.7 µM]
Nc1nc2ncc(CNc3ccc(C(=O)NC(CCC(=O)O)C(=O)O)cc3)nc2c(=O)[nH]1 (stereo not given) 0.0147% [at 28.7 µM]

Potency, active:
COC1C=CO[C@@]2(C)Oc3c(C)c(O)c4c(O)c(c(C=NN5CCN(C)CC5)c(O)c4c3C2=O)NC(=O)/C(C)=C\C=CC(C)C(O)[C@@H](C)C(O)C(C)[C@H](OC(C)=O)C1C (stereo not given in full) 3.38 µM
COc1cc(C2c3cc4c(cc3C(O[C@@H]3OC5COC(c6cccs6)OC5C(O)C3O)C3COC(=O)C23)OCO4)cc(OC)c1O (stereo not given in full) 4.26 µM
